Test results published in PubChem BioAssay (NCATS).
Records with an inconclusive call do not appear. Active and inactive are the calls of the source. Unless noted, calls follow the shape of the dose curve; as a rule, active = well fitted curve in the direction sought with a large enough effect; inconclusive = small, poorly fitted or top-dose-only effect, or another doubt; inactive = no such curve, though single readings can be large; an effect the other way counts as inactive or inconclusive.

Legend:
[1] = target: Lysosomal acid glucosylceramidase (Homo sapiens) (UniProt P04062); test: Glucocerebrosidase-p2 (AID 348; in the data active = potency below about 10 µM; also: potency is read from the fitted curve at half-maximal effect); conditions: purified GBA, blue fluorogenic substrate, 40 min
Sequence of Lysosomal acid glucosylceramidase (Homo sapiens) (P04062 whole entry, looked up): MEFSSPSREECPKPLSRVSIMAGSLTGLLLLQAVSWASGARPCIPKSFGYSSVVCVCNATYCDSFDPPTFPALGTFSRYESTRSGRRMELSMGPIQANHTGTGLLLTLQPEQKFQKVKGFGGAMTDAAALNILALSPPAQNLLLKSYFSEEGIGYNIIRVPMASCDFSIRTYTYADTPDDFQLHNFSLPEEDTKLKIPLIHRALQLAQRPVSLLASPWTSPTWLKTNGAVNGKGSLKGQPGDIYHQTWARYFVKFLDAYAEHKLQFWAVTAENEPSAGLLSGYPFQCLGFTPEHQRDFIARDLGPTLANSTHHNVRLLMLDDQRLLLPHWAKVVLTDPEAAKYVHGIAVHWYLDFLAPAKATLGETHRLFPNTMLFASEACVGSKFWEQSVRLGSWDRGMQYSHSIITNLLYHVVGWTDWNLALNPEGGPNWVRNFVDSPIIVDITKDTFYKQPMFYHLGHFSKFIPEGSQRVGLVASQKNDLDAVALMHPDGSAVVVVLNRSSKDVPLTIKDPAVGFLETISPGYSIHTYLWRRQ
Method in brief: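 Normal human glucocerebrosidase (0.2 nM) with blue fluorogenic substrate (80 uM final) in citrate/phosphate pH 5.9 with 10mM sodium taurocholate, 0.01% tween-20; 40 min RT, NaOH/glycine stop; fluorescence Ex 365/Em 440; AC50 from a titration from 0.6 nM upwards.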

[2] = AP1 Signaling Pathway (AID 357; active = well fitted curve in either direction with a large enough effect, not every such curve was filed as active;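 also: ME-180 reporter cells stimulated with EGF at its EC50 level; % is scaled to controls: 0 for no effect and ±100 for the full control effect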); conditions: ME-180 AP-1-bla reporter, EGF-induced, beta-lactamase ratio, 5 h; at 7.69 µM (top of the series) unless noted
Method in brief: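 Modulation of EGF-driven AP-1 transcription was assessed with a beta-lactamase reporter in ME-180 cells. Compound and EC50 EGF were co-incubated 5 hours at 37 °C before 2.5-hour CCF4 loading at room temperature and dual-emission reading.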

[3] = target: Cytochrome P450 1A2 (Homo sapiens) (UniProt P05177); test: p450-cyp1a2 (AID 410; calls by dose curve; also: potency is read from the fitted curve at half-maximal effect); conditions: recombinant CYP1A2, luciferin-ME demethylation, luminescence; series mostly up to 57 µM
Sequence of Cytochrome P450 1A2 (Homo sapiens) (P05177 whole entry, looked up): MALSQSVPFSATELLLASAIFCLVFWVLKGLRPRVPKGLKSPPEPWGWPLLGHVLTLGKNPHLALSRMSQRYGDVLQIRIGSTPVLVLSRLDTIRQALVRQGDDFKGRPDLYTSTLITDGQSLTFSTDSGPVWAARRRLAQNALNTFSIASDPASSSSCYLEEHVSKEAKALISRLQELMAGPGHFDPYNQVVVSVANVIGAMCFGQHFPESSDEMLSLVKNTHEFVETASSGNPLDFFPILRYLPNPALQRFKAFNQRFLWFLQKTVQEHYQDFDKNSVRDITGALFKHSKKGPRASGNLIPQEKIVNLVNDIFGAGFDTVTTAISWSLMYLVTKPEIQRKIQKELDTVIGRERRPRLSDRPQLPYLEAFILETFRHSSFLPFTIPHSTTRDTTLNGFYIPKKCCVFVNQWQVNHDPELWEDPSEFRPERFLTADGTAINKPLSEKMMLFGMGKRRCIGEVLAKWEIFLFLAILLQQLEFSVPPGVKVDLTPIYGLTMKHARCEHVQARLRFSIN
Method in brief: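 20nM CYP1A2, 100uM Luciferin-ME (=Km), 100mM KPO4; cpd 10 min RT; +NADPH regen, 60 min RT; stop/detect 20 min; luminescence. Normalized to furafylline 57 uM = full inhibition.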

[4] = NFAT Signaling Pathway (AID 444; active = well fitted curve in either direction with a large enough effect, not every such curve was filed as active;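 also: carbachol stimulus at about its EC50 of 1 µM final; % is scaled to controls: 0 for no effect and ±100 for the full control effect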); conditions: Jurkat NFAT-bla M1, carbachol, beta-lactamase ratio, 5 h; at 7.69 µM (top of the series) unless noted
Method in brief: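 Jurkat cells with NFAT-driven β-lactamase reporter and co-expressed M1 receptor, stimulated with carbachol (final 1 uM, ~EC50), compound titration, 5 h at 37 °C. CCF4 loaded 1 h at RT; 460/530 nm ratio gave %activity and AC50.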

[5] = Stat Signaling Pathway (AID 446; active = well fitted curve in either direction with a large enough effect, not every such curve was filed as active;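 also: ME-180 cervical cancer cells given 40 pM IL-6 alongside compound; SIE-controlled beta-lactamase reporter measured as 460/530 nm FRET emission ratio; % is scaled to controls: 0 for no effect and ±100 for the full control effect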); conditions: ME-180 (cervical carcinoma) SIE beta-lactamase reporter, IL-6 stimulated, 5 h; at 7.69 µM (top of the series) unless noted
Method in brief: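 Overnight-plated ME-180 cells bearing a STAT Inducible Element beta-lactamase reporter; 5 h co-exposure to compound and 40 pM IL-6; values normalized to 300 pM IL-6 and 125 nM JAK inhibitor controls.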

[6] = target: Glucocorticoid receptor (Homo sapiens) (UniProt P04150); test: GR-GFP Redistribution (AID 450;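 active = compounds whose dose series gives a full or clear partial fitted curve of increased nuclear translocation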; also: potency is read from the fitted curve at half-maximal effect); conditions: U2OS GR-GFP nuclear translocation, laser cytometry, 2 h
Sequence of Glucocorticoid receptor (Homo sapiens) (P04150 whole entry, looked up, the tested form may be a part): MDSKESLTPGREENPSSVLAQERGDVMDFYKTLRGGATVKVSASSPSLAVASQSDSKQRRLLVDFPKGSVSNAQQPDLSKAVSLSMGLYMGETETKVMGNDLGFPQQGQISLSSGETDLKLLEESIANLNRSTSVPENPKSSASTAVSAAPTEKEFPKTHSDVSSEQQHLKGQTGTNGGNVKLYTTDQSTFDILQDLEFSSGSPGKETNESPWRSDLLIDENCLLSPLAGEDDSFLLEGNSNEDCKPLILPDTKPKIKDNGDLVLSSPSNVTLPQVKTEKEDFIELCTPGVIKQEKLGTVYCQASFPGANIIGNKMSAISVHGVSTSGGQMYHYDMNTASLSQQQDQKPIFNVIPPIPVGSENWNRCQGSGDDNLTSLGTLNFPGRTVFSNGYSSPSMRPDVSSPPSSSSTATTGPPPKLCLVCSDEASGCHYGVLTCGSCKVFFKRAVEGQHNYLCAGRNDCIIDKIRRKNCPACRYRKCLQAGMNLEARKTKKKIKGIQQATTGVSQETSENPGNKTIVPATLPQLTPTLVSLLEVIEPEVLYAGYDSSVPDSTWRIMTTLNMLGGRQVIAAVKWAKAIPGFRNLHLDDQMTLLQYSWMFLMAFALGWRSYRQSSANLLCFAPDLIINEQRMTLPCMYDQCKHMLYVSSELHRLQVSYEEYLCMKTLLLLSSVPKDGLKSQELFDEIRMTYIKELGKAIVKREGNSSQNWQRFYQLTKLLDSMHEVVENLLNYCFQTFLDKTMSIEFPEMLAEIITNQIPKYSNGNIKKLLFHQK

[7] = target: Glucocorticoid receptor (Homo sapiens) (UniProt P04150); test: GR-EFC Redistribution (AID 451; calls by dose curve; also: potency is read from the fitted curve at half-maximal effect); conditions: CHO-K1 GR-EFC translocation, beta-gal luminescence, 2 h
Method in brief: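 CHO-K1 cells expressing nuclear EA and GR-ED fragments of b-gal; compounds titrated up to 46 uM final, 2 h at 37 C. GR nuclear translocation read as complemented b-gal luminescence after 1 h RT detection.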

[8] = target: Mitogen-activated protein kinase 10 (Mus musculus) (UniProt Q61831); test: JNK3 AlphaScreen Assay (AID 530; active = well fitted curve in either direction with a large enough effect, not every such curve was filed as active;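 also: kinase came from lysate of stimulated human HepG2 cells; signal reports phosphorylation of biotinylated GST-cJun 1-79 at Ser73 with 10 µM ATP; % is scaled to controls: 0 for no effect and ±100 for the full control effect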); conditions: JNK3 lysate, c-Jun phosphorylation; series mostly up to 57.1 µM
Method in brief: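 HepG2 lysate (IL-1b/TNFa pre-activated) + biotin-GST-cJun 1-79 + anti-pSer73 cJun; cpd titration, 15 min RT; ATP 10 uM start; Tris pH 7.6, MgCl2, DTT, vanadate; beads in EDTA buffer; AlphaScreen.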

[9] = target: 3',5'-cyclic-AMP phosphodiesterase 4B (Homo sapiens) (UniProt Q07343); test: qHTS Assay for Inhibitors of PDE-IV (AID 607; active = well fitted activation curve with a large enough effect in the main read-out, with a control signal flat, not every such curve was filed as active; also: % of control where 0% means no effect); conditions: HEK293 ACTOne CNG channel cells, membrane potential fluorescence; series mostly up to 22.9 µM
Sequence of 3',5'-cyclic-AMP phosphodiesterase 4B (Homo sapiens) (Q07343 whole entry, looked up): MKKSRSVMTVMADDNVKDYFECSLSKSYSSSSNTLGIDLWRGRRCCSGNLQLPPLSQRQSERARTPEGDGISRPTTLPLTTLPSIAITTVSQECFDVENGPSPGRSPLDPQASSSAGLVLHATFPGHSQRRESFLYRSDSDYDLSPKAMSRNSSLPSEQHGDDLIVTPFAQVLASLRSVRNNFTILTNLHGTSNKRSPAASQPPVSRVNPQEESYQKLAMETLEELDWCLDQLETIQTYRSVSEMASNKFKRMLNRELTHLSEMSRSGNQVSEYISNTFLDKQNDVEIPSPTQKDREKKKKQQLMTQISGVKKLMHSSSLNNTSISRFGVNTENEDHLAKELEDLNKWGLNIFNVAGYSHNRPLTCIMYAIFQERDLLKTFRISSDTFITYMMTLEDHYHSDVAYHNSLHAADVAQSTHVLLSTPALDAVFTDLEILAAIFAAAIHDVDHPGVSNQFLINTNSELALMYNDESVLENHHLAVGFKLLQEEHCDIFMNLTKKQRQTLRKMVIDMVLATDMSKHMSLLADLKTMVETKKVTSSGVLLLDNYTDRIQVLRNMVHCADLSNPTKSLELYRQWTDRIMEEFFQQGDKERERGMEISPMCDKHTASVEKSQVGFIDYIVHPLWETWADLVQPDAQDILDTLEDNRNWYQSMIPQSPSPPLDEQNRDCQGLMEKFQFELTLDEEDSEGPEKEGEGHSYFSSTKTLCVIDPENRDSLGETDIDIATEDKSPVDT
Method in brief: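 Live HEK293 cells with a modified cyclic nucleotide-gated (CNG) channel report intracellular cAMP via membrane-potential dye fluorescence (ex 535/em 590 nm). Endogenous PDE-IV was targeted. Compounds were tested at up to 22.9 uM final; RO 20-1724 100 uM served as control.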

[10] = target: Cytochrome P450 3A4 (Homo sapiens) (UniProt P08684); test: qHTS Assay for Activators of Cytochrome P450 3A4 (AID 885); conditions: recombinant CYP3A4, Luciferin-PPXE luminescence, 60 min; series mostly up to 57.1 µM; also: nearly all actives have a fitted effect of over 65% in size; also: potency is read from the fitted curve at half-maximal effect
Sequence of Cytochrome P450 3A4 (Homo sapiens) (P08684 whole entry, looked up): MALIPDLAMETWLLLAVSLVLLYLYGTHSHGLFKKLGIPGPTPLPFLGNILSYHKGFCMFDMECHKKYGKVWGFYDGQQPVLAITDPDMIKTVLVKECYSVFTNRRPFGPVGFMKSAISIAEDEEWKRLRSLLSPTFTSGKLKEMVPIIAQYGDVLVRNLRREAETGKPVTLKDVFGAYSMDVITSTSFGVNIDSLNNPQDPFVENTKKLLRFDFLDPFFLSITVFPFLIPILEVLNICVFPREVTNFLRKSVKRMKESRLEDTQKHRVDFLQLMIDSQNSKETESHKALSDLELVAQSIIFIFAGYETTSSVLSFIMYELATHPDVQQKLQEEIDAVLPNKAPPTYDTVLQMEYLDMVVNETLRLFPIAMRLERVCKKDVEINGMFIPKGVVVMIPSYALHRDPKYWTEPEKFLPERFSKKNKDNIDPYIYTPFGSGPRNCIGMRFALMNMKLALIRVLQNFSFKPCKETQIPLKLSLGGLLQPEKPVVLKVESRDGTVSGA
Method in brief: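 Using 20nM recombinant human CYP3A4 in potassium phosphate (200mM), substrate Luciferin-PPXE at 25uM, luminescent luciferin detection followed a 60-min RT NADPH reaction; data scaled to 57 uM ketoconazole.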

[11] = qHTS Assay for Lipid Storage Modulators (AID 1519; calls by dose curve); conditions: Drosophila S3 cells, BODIPY lipid droplet/cell ratio, laser cytometry, cells loaded with oleic acid; for activity change, negative = inhibition: at 57.5 µM (top of the series)
Method in brief: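 Cells seeded at 5,000 per well were treated with compounds over a concentration series and loaded with oleic acid (400 uM, as added). Lipid droplet fluorescence (488 nm excitation, 500-530 nm channel) was read by laser-scanning cytometry and normalized to 20 uM Triacsin C.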

[12] = target: Dual specificity protein kinase CLK4 (Homo sapiens) (UniProt Q9HAZ1); test: qHTS Assay for Inhibitors of CDC-like Kinase 4 (Kinase-Glo Assay) (AID 1770); conditions: recombinant Clk4, Kinase-Glo ATP depletion luminescence; series mostly up to 66.7 µM; also: nearly all actives have a fitted effect of over 65% in size; also: potency is read from the fitted curve at half-maximal effect
Sequence of Dual specificity protein kinase CLK4 (Homo sapiens) (Q9HAZ1 whole entry, looked up): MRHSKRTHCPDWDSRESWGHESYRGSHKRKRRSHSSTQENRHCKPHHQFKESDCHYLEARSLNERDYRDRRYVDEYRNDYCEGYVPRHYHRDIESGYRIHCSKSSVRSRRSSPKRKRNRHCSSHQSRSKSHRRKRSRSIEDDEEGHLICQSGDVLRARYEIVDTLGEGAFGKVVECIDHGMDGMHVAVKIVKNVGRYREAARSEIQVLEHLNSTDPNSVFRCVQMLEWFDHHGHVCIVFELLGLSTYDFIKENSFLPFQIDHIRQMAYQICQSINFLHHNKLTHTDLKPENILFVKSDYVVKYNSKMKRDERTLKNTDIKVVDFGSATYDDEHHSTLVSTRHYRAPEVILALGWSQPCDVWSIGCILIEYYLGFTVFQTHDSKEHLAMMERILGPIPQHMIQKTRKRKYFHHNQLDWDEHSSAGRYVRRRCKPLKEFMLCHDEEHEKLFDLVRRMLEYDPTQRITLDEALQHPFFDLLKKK
Method in brief: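 Luminescent ATP-depletion read-out (Kinase-Glo) after 4.5 h room-temperature reaction of Clk4 (25 nM final) with RS peptide (100 uM) and ATP (1 uM), pH 7.5 Tris buffer with MgCl2 and DTT.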

[13] = target: Dual specificity protein kinase CLK4 (Homo sapiens) (UniProt Q9HAZ1); test: qHTS Assay for Inhibitors of CDC-like Kinase 4 (ADP-Glo Assay) (AID 1771); conditions: recombinant CLK4, ADP-Glo luminescence; series mostly up to 80 µM; also: nearly all actives have a fitted effect of over 70% in size; also: potency is read from the fitted curve at half-maximal effect
Method in brief: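 25 nM Clk4, 100 uM RS peptide, 1 uM ATP (final); 2 mM MgCl2, 0.5 mM EGTA, 2.5 mM DTT, 0.01% Triton X-100; 1 hr RT. ADP-Glo readout: ATP depletion 45 min, conversion/luciferase 30 min, luminescence.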

[14] = target: Dual specificity protein kinase CLK4 (Homo sapiens) (UniProt Q9HAZ1); test: qHTS Assay for Inhibitors of CDC-like Kinase 4 (ADP-FP Assay) (AID 1795); conditions: Transcreener ADP fluorescence polarization; series mostly up to 50 µM; also: nearly all actives have a fitted effect of over 60% in size; also: potency is read from the fitted curve at half-maximal effect
Method in brief: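 Kinase activity was measured as ADP production using Transcreener orange tracer (4 nM) and ADP antibody (1 ug/mL) fluorescence polarization, with ADP calculated from a calibration curve. The 1 h reaction contained 6.25 nM Clk4, 1 uM ATP and 100 uM RS peptide at pH 7.5 with Mg2+.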

[15] = target: Ubiquitin carboxyl-terminal hydrolase 1 (Homo sapiens) (UniProt O94782); test: Inhibitors of USP1/UAF1: Pilot qHTS (AID 504865); conditions: purified USP1/UAF1, Ub-rhodamine cleavage fluorescence; series mostly up to 54.9 µM;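 also: rhodamine fluorescence freed from ubiquitin-rhodamine substrate followed over time; top concentration of the series differs between compounds; % is scaled to controls: 0 for no effect and ±100 for the full control effect; nearly all actives have a fitted effect of over 35% in size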
Sequence of Ubiquitin carboxyl-terminal hydrolase 1 (Homo sapiens) (O94782 whole entry, looked up): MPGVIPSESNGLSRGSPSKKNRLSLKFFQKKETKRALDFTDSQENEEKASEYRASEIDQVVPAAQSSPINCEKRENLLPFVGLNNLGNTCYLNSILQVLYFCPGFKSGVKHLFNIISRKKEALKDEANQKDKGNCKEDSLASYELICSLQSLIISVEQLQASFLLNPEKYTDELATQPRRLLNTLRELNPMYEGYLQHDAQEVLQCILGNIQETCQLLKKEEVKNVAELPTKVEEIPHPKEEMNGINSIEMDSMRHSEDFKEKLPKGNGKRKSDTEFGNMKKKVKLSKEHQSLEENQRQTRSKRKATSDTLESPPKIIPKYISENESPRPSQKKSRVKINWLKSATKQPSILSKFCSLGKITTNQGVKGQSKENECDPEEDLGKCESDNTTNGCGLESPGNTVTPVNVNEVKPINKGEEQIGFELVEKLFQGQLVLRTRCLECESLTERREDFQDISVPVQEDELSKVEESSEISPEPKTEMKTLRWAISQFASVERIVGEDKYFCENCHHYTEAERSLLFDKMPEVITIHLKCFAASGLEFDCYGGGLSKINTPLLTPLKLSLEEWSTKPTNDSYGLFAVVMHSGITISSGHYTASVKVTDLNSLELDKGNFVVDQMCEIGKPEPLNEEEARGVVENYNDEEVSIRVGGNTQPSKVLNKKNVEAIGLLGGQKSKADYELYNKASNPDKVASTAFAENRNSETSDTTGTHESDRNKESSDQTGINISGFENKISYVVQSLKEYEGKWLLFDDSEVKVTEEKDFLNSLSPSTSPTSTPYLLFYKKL
Method in brief: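 Deubiquitinase activity followed as kinetic rhodamine fluorescence release from 150 nM Ub-Rho. 1 nM USP1/UAF1 with compound, after 15 min room-temperature preincubation, in HEPES pH 7.8 buffer containing TCEP, EDTA, BSA and Tween-20.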

[16] = Primary qHTS for small molecule stabilizers of the endoplasmic reticulum resident proteome: Secreted ER Calcium Modulated Protein (SERCaMP) assay (AID 1508630); conditions: SH-SY5Y GLuc-SERCaMP (Gaussia luciferase released on ER calcium loss) secretion, thapsigargin, luminescence; series mostly up to 38.4 µM; also: % is scaled to controls: 0 for no effect and ±100 for the full control effect
Method in brief: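 The SH-SY5Y reporter protocol was run at 3 concentrations up to 38.3 uM (primary) or 11 concentrations (follow-up): 16 h compound, 100 nM thapsigargin for 4 h, then extracellular luciferase luminescence.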

[17] = measured here: cell count channel max response
[18] = measured here: lipid channel max response

SMILES | Potency [1] | activity change, negative = inhibition [2] | Potency [3] | activity change, negative = inhibition [4] | activity, negative = inhibition [5] | Potency [6] | Potency [7] | outcome [8] | Potency [9] | Potency [10] | activity change, negative = inhibition [11] | max response [11, 17] [%] | max response [11, 18] [%] | Potency [12] | Potency [13] | Potency [14] | Potency [15] | Potency [16]
COCCn1c(=O)cnc2cnc(Oc3ccc(OC)cc3)nc21 | > 11.4 µM (inactive) | -2.08% (inactive) | 5.01 µM (active) | -2.59% (inactive) | -5.99% (inactive) | > 9.22 µM (inactive) | > 46 µM (inactive) | inactive | inactive | inactive | 2.42% (inactive) | 12.6 | 10.8 | inactive | inactive | inactive | inactive | inactive
Cc1ccccc1-c1cc(NCCN2CCOCC2)ncn1 | > 11.4 µM (inactive) | -3.13% (inactive) | 31.6 µM (active) | -3.03% (inactive) | 2.72% (inactive) | > 46 µM (inactive) | > 46 µM (inactive) | inactive | inactive |  | -1.17% (inactive) | -3.29 | -5.46 | inactive | inactive | inactive | inactive | inactive
O=c1cnc2cncnc2n1Cc1ccccc1 | > 11.4 µM (inactive) | -12.8% (inactive) | 25.1 µM (active) | -13.5% (inactive) | -12.1% (inactive) | > 9.22 µM (inactive) | > 46 µM (inactive) | inactive |  | inactive | 0.677% (inactive) | 15 | 14 | inactive | inactive | inactive | inactive | inactive
COc1ccccc1CCn1c(=O)c(-c2cccc(F)c2)nc2cncnc21 | > 11.4 µM (inactive) | -14.2% (inactive) | 1.58 µM (active) | -17.1% (inactive) | 3.83% (inactive) | > 9.22 µM (inactive) | > 46 µM (inactive) | inactive |  | inactive | 6.88% (inactive) | 18.2 | 19.8 | inactive | inactive | inactive | inactive | inactive
FC(F)(F)c1ccccc1-c1cc(NCc2ccccc2)ncn1 | > 11.4 µM (inactive) | -15.2% (inactive) | 12.6 µM (active) | -0.248% (inactive) | 4.93% (inactive) | > 46 µM (inactive) | > 46 µM (inactive) | inactive |  | 10 µM (active) | 5.85% (inactive) | 14.8 | 20.1 | inactive | inactive | inactive |  | inactive
COc1cccc(Cn2c(=O)c(-c3cccs3)nc3cnc(N(C)C)nc32)c1 | > 11.4 µM (inactive) | -9.34% (inactive) | 15.8 µM (active) | 23.2% (inactive) | 11.2% (inactive) | > 9.22 µM (inactive) | > 46 µM (inactive) | inactive | inactive | inactive | 3.91% (inactive) | 25.6 | 27.3 | inactive | inactive | inactive |  | inactive
CN(C)c1ccc(-c2cc(Nc3ccc(F)cc3)ncn2)cc1 | > 11.4 µM (inactive) | -18.2% (inactive) | 0.398 µM (active) | -8.8% (inactive) | -12% (inactive) | > 46 µM (inactive) | > 46 µM (inactive) | inactive | inactive | inactive | 8.67% (inactive) | -11.3 | -0.85 | 11.2 µM (active) | 14.1 µM (active) | inactive |  | inactive
CCNc1ncc2ncc(=O)n(C3CC3)c2n1 | > 11.4 µM (inactive) | -20.4% (inactive) | 3.16 µM (active) | -6.86% (inactive) | -6.01% (inactive) | > 9.22 µM (inactive) | > 46 µM (inactive) | inactive |  |  | 3.55% (inactive) | 13.3 | 13.9 | 14.1 µM (active) | 11.2 µM (active) | 12.6 µM (active) | inactive | inactive
